In paper PMC5540273 (PLoS ONE, 2017):

Tested on: GSK3B
Conditions: 1 µM; n = 1
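Also: KINOMEscan kinase panel screen.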

Structure (SMILES)	%Inh [%]
COc1cccc(C2=C(Nc3ccc(Cl)c(C(=O)O)c3)C(=O)NC2=O)c1 [SB-390769]	34
COc1cccc(-c2ccc3c(NC(=O)C4CC4)n[nH]c3n2)c1 [SB-710903]	43
O=C(Nc1n[nH]c2cc(-c3ccoc3)ccc12)C1CC1 [SB-738481]	54

Same assay, conditions: concentration: 1 μM, replicates: in singlicate; n = 1

Structure (SMILES)	%Inh [%]
Nc1ncc(-c2cccnc2)c2scc(-c3ccc4c(c3)CCN4C(=O)Cc3ccccc3)c12 [GSK683281]	29
c1ccc(Oc2ccc(Nc3ccnc4cc(-c5ccc(CNCCN6CCOCC6)o5)ccc34)cc2)nc1 [GW567145]	0
Cl.Cl.NCC(NCc1ccc(-c2ccnc3[nH]ccc23)s1)c1ccccc1 (stereo not drawn) [GSK1321565]	0
CCn1c(-c2nonc2N)nc2c(C#CC(C)(C)O)nc(OC[C@H](N)c3ccccc3)cc21 [GSK943949]	59
O=C(Nc1cccc(-c2nn3ncccc3c2-c2ccnc(Nc3ccccc3)n2)c1)c1c(F)cccc1F [GSK198271]	14
CCS(=O)(=O)c1ccc(OC)c(Nc2nccc(-c3c(-c4cccc(NC(=O)c5c(F)cccc5F)c4)nn4ncccc34)n2)c1 [GSK326180]	2
C[C@@H](Oc1cc(-n2cnc3cc(-c4ccnc(NCCS(C)(=O)=O)c4)ccc32)sc1C(N)=O)c1ccccc1Cl [GSK907232]	16
Oc1cc(Nc2ccnc3cc(I)ccc23)ccc1F [GW552771]	0
Nc1ncc(-c2ccc3nccc(-c4ccncc4)c3c2)cc1S(=O)(=O)N1CCOCC1 [GSK1627798]	3
Cl.Cl.NCC(C(=O)Nc1cc(Br)c(-c2ccnc3[nH]ccc23)s1)c1ccccc1 (stereo not drawn) [GSK1269851]	7
COc1ccc(Nc2nccc(N3CCC(NC(=O)Nc4cccc(OC)c4)C3)n2)cc1 (stereo not drawn) [GSK1379742]	2
Cc1cccc(NC(=O)Nc2ccc(Oc3ncnc4ccn(C)c34)cc2)c1	0
O=C(Nc1ccccc1F)NC1CCN(c2ccnc(Nc3ccc(F)cc3)n2)CC1 [GSK1379800]	12
O=c1[nH]cc(-c2ccc(N3CCOCC3)cc2)c2sc(-c3cn[nH]c3)cc12 [GSK2276055]	77
COc1ccc(Nc2nccc(NCCNC(=O)c3cc4ccccc4s3)n2)cc1 [GSK1379896]	13
O=C(Nc1cccc(-c2nn3ccccc3c2-c2ccnc(Nc3cccc(C(F)(F)F)c3)n2)c1)c1c(F)cccc1F [GSK292658]	4
Cc1cccc(Nc2nc(N[C@H]3CCNC3)ncc2C(N)=O)c1.Cl [GSK2197149]	0
Fc1ccc(-c2ncn(C3CCNCC3)c2-c2ccnc(Oc3ccc(-c4ccccc4)cc3)n2)cc1 [SB-245391]	27
O=C(NC1CCN(c2ccnc(Nc3ccc(F)cc3)n2)C1)c1cc2ccccc2s1 (stereo not drawn) [GSK1379716]	20
COc1cccc(C(=O)Nc2cccc(Oc3ccc4nc(NC(=O)C5CC5)cn4n3)c2)c1	10
Cl.NC(=O)c1cccc(Nc2nccc(Nc3ccc(Oc4c(Cl)cccc4Cl)c(Cl)c3)n2)c1 [GW659009]	0
Cl.c1ccc(-c2ccc3c(Nc4ccc5[nH]ccc5c4)ccnc3c2)nc1 [GW440138]	0
COc1ccc(-c2coc3ccc(-c4nnc(SCc5ccc(OC)c(C(F)(F)F)c5)o4)cc23)cc1	4
COc1cc2c(cc1OCCN1CCNCC1)ncc1c3ccc(C#N)cc3[nH]c21	26
CN(c1ccc(NC(=O)Nc2cc(C(F)(F)F)ccc2F)cc1)c1ccnc(Nc2ccc(S(N)(=O)=O)cc2)n1 [GW809893]	12
Cn1cc(-c2ccc3c(c2)CCN3C(=O)Cc2cccc(F)c2)c2c(N)ncnc21 [GSK2603358]	12
CN(C)Cc1ccc(-c2ccc3c(Nc4ccc(Oc5ccccn5)cc4)ccnc3c2)o1 [GW567148]	6
c1ccc(-c2n[nH]cc2Nc2ccnc3ccccc23)nc1 [GW694077]	7
COc1ccc(CNC(=O)NC2CCN(c3ccnc(Nc4ccc(F)cc4)n3)CC2)cc1 [GSK1379788]	0
COc1cc(Nc2nccc(-c3c(-c4cccc(NC(=O)c5c(F)cccc5F)c4)nn4ncccc34)n2)cc(OC)c1OC [GSK327238]	7
